Bioassay records from PubChem BioAssay.
This is a sample that favours compounds with a hit; in the whole collection about 12% have one here.
G9a block – inhibitors of human histone lysine methyltransferase G9a | G9a H3K9 monomethylation, AlphaScreen, 2 h | Potency, µM (doses to about 102 µM), most hits filed as inhibitors | 350,000 compounds, 8.8% hits; further: nearly all actives have a fitted effect of over 75% in size
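Readings reflect AlphaScreen signal from monomethyl-H3K9 antibody detection. HMT at 20 nM; substrate b-H3K9 500 nM; cofactor SAM 20 uM; 2 h RT reaction; compounds tested as titrations in qHTS with 15 min preincubation.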
HP1b binding inh – inhibitors of HP1-beta chromodomain binding to methylated histone tails | P83916 | Potency, µM (titrated, usually from 114 µM), most hits filed as inhibitors | AlphaScreen HP1-beta / biotin-H3K9me3 peptide binding | 390,000 compounds, 0.56% hits; further: nearly all actives have a fitted effect of over 70% in size
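Compound inhibition of the preformed complex between 50 nM HP1-beta and 50 nM biotinylated H3K9me3 peptide was read by AlphaScreen. Buffer was PBS pH 7.4 with 0.01% Tween-20. Incubations ran 30 min at room temperature, with 10 ug/mL donor/acceptor beads.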
Sfp inh – blocks B. subtilis Sfp PPTase activity. Potency, µM, actives largely listed as inhibitors. 310,000 compounds, 3.5% hits. Biochemical Sfp PPTase activity, qHTS. Q9F4F7;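 further: the enzyme is Sfp with the accession as filed and its product quenches rhodamine fluorescence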
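Reaction rates are the 30-min fluorescence difference (ex 525, em 598 nm) in wells containing 15 nM Sfp, 5 uM rhodamine-CoA and 12.5 uM BHQ-2-YbbR at pH 7.6 with 10 mM MgCl2.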
JMJD2A Tudor – blocks the human JMJD2A Tudor domain | O75164 | AlphaScreen JMJD2A-Tudor / H3K4me3 peptide binding | Potency, µM (titrated, usually from 114 µM), actives largely listed as inhibitors | 390,000 compounds, 4.4% hits | AID 504339; further: nearly all actives have a fitted effect of over 50% in size
L3MBTL1 block – blocks human L3MBTL1; Potency, µM (highest dose often 57.1 µM), most hits filed as inhibitors; AlphaScreen L3MBTL1–H3K9me1 peptide binding; 230,000 compounds, 0.66% hits; Q9Y468; further: nearly all actives have a fitted effect of over 60% in size
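Read-out is AlphaScreen signal from streptavidin donor and nickel chelate acceptor beads (10 ug/mL final each) bridging L3MBTL1 (50 nM) and biotinylated K9-monomethylated H3(1-15) peptide (75 nM), after 30 min compound exposure at room temperature.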
BAZ2B inh – blocks human BAZ2B; AlphaScreen BAZ2B-H3K14Ac peptide displacement; Potency, µM (doses to about 114 µM), usual class: inhibitors; 360,000 compounds, 4.4% hits; AID 504333; further: nearly all actives have a fitted effect of over 60% in size
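AlphaScreen displacement: compounds (up to 110uM) incubated 30 min at room temperature with a preformed 50 nM BAZ2B/50 nM biotinylated H3K14Ac peptide complex in PBS pH 7.4 with Tween-20. Donor and acceptor beads at 10 ug/mL final added, 20 min light-protected before reading.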
A number is an active result; - = inactive; ? = inconclusive; . = not tested or not shown; [ ] = another dose, or the depositor's remark. The call rests on the fitted dose curve; in most records, active means well fitted curve in the direction sought with a large enough effect; inconclusive means small, poorly fitted or top-dose-only effect, or another doubt; inactive means no such curve, though single readings can be large; an effect the other way counts as inactive or inconclusive.

SMILES | G9a block | HP1b binding inh | Sfp inh | JMJD2A Tudor | L3MBTL1 block | BAZ2B inh
O=[N+]([O-])c1cc(C(F)(F)F)ccc1NCCNC(=S)Nc1ccc(Cl)cc1 | 28µM | - | - | ? | - | 20µM
Cc1ccc(CN2CCN(C(=O)c3ccco3)CC2)cc1 | - | - | - | - | -[11.4 µM] | -
CCNC(=O)c1c(C)oc2ncn(C)c(=O)c12 | ? | - | . | - | . | -
CCCCC(c1nnnn1CCOC)N1CCN(Cc2ccccc2)CC1 (stereo not given) | ? | - | - | - | ? | -
Clc1ccc(Oc2ccccc2)c2ncccc12 | -[2.33 µM] | - | - | - | . | -
CCOC(=O)c1c(NC(=S)Nc2ccc(F)cc2)sc2c1CCC2 | - | - | - | - | . | -
Cc1nn(C)c(C)c1CN(C)C(=O)CCCC(=O)O | - | - | - | 50µM | - | -
Cc1cc(C)c2nc(N(CCCN(C)C)C(=O)c3ccc4c(c3)OCCO4)sc2c1 | 50µM | - | . | ? | - | -
COc1ccc(Nc2nc(=O)c3cc([N+](=O)[O-])ccc3s2)cc1 | ? | - | ? | - | . | 79µM
CCCCc1cc(=O)oc2c(CN(C)C)c(O)c(Cl)cc12 | -[12.7 µM] | - | ? | 16µM | - | -
Cc1cc(/C=N/n2cnnc2)c(C)n1-c1ccc(C(=O)O)cc1 | - | - | - | - | - | .
CCc1c(C)c2cc(Cl)c(O)c(CN(C)C)c2oc1=O | -[12.7 µM] | - | - | ? | - | -
CSCCC(NC(=O)c1cccc(C)c1)C(=O)Nc1sccc1C(N)=O (stereo not given) | 50µM | - | - | - | . | -
O=C(NCCCN1CCOCC1)c1onc(CSc2ccccc2)c1C(=O)NCCCN1CCOCC1 | . | - | . | - | . | .
CCCN(CCC(=O)Nc1ccccc1F)CC1CC1 | -[12.7 µM] | - | - | - | . | -
Clc1ccccc1-c1nnc(-c2ccccc2Cl)o1 | - | - | - | - | -[11.4 µM] | -
CCN(CC)c1ccc(/C=N/NC(=S)NCc2ccccc2)c(O)c1 | - | - | - | - | - | 22µM
Cc1ccc(Nc2nc(N)nc(CSc3nnnn3-c3ccccc3)n2)cc1 | -[12.7 µM] | - | - | 89.1µM | - | ?
CN1CCC/C1=C1/C(=O)N(c2ccccc2)N=C1NC(=O)Nc1cccc(Cl)c1 | - | - | - | 20µM | - | -
Cc1cccc(NC(=O)c2n[nH]c([N+](=O)[O-])c2Br)c1C | 40µM | - | - | - | - | -
COc1cc(NC(=S)Nc2ccccn2)c(OC)cc1Cl | - | - | - | - | - | -
O=C(CN1C(=O)C(c2ccccc2)Oc2cccnc21)NCc1ccccc1F (stereo not given) | - | - | - | 20µM | . | -
Cc1cc2ccccc2n1CCNC(=O)c1ccccc1F | - | - | . | - | . | -
O=C(c1cccc(Cl)c1)C1CCCN(Cc2ccc(N3CCNC3=O)cc2)C1 (stereo not given) | 50.1µM | - | - | ? | - | ?
COc1ccccc1N1CCN(C(=O)COc2ccc(C)cc2Br)CC1 | ? | - | - | - | - | -
SMILES | G9a block | HP1b binding inh | Sfp inh | JMJD2A Tudor | L3MBTL1 block | BAZ2B inh
O=C(COc1ccc(Br)cc1Br)NC(=S)N1CCCc2ccccc21 | 8.9µM | - | 56µM | 50µM | . | 50µM
COc1cc(C(=O)NCCCNc2nc3cc(C)c(C)cc3cc2C#N)cc(OC)c1OC | - | - | 79µM | - | . | -
CCOc1ccc(/C=C2\SC(=S)N(CCC(=O)Nc3ccc(C(=O)O)cc3)C2=O)cc1 | 28µM | ? | - | 25µM | - | 22µM
O=C1Nc2ccccc2C1=O | . | - | . | - | . | .
Nc1nc2c(ncn2C2OC(CO)CC2O)c(=O)[nH]1 (stereo not given) | . | . | - | . | . | .
COc1ccc(/C=C2\CCCC(C(=O)C(F)(F)F)=C2O)cc1OC | 8.9µM | . | - | . | . | ?
COc1ccc(C(=O)N/C(=C\c2cc(OC)c(OC)cc2[N+](=O)[O-])C(=O)NCC(=O)O)cc1 | . | - | - | - | - | -
O=C(COC(=O)C1(c2ccccc2F)CCCC1)N1CCN(C(=O)c2ccco2)CC1 | 50.1µM | - | - | - | - | -
COc1ccc(S(=O)(=O)Nc2cc(Sc3ncn[nH]3)c(O)c3ccccc23)cc1 | 1.6µM | ? | 3.5µM | 5.6µM | . | 45µM
COc1ccc(S(=O)(=O)N2CCC(N3CCN(Cc4ccc(F)cc4)C(=O)C3=O)CC2)cc1 | - | - | . | - | . | -
N#CN1CCC(NS(=O)(=O)c2ccc(F)cc2)CC1 | . | . | . | - | . | .
CCCCn1c(O)c(N=NC(=O)c2ccccc2NS(=O)(=O)c2cccs2)c2ccccc21 | - | - | - | - | - | -
Cc1c(Cl)cccc1NC(=S)/C(=C(\[O-])c1ccc(Cl)s1)[n+]1ccccc1 | ? | ? | - | 44.7µM | - | ?
COC(=O)c1c(C)[nH]c(O)c1C=Nc1ccc(C#N)cc1 | 17.8µM | - | 44.7µM | ? | - | 100µM
Cc1c(Cn2ccnc2)c2ccccc2n1CCC(=O)O | -[12.7 µM] | . | - | . | . | .
Cc1ccc(-n2nc(CO)c(C(=O)NC(C)CCCc3ccccc3)n2)cc1 (stereo not given) | - | - | . | - | . | -
Cc1ccc(NS(=O)(=O)c2cc3c(cc2C)OCC(=O)N3)cc1C | . | . | . | - | . | .
NC(=O)COC(=O)c1ccc(Cl)c(S(=O)(=O)N2CCCCCC2)c1 | ? | - | - | - | . | .
CC(=O)C1=C(O)C(=O)N(CCCO)C1c1ccccc1 (stereo not given) | ? | - | 70.8µM | ? | . | ?
CC(C)(C)C1CCC(=NNc2nc3ccccc3[nH]2)CC1 (stereo not given) | 39.8µM | - | - | - | ? | ?
CC(=O)c1ccc2noc(-c3cccc(C)c3)c2c1 | 17.8µM | - | - | - | - | -
COc1ccc2c(CNC3CCCC3)c(C(=O)O)n(Cc3ccccc3C)c2c1 | - | - | . | - | . | -
CC[N+](CC)(CCNC(=O)C(=O)NCC[N+](CC)(CC)Cc1ccccc1Cl)Cc1ccccc1Cl | - | . | - | . | . | .
O=C(CC1S/C(=N/N=C2CCCCCC2)NC1=O)Nc1ccccc1C(F)(F)F (stereo not given) | - | - | - | - | . | -
Cc1ccc(C(=O)CSC2=C(C#N)C(c3ccco3)C3=C(CCCC3=O)N2)cc1 (stereo not given) | - | - | - | - | - | ?
SMILES | G9a block | HP1b binding inh | Sfp inh | JMJD2A Tudor | L3MBTL1 block | BAZ2B inh
O=C(CN1CCN(c2ccc(F)cc2)CC1)Nc1ccccc1Br | - | - | - | - | . | -
Brc1cc2c(cc1Br)OCCOCCOCCOCCO2 | - | - | - | 8.9µM | - | -
CNC(=S)Nc1ccc(C)c(NC(=S)NC)c1 | 28.2µM | ? | - | - | - | -
COc1ccc(-c2csc(NC(=O)CC(NC(C)=O)c3ccccc3)n2)cc1OC (stereo not given) | 25µM | - | - | - | . | 79µM
CCOc1ccc(N2C(=O)CC(NC3CCCCNC3=O)C2=O)cc1 (stereo not given) | 7.9µM | - | - | - | - | -
FC(F)(F)c1ccc(N2CCOCC2)c(NC2=NCCCCC2)c1 | 50.1µM | - | - | - | - | ?
CCCC(=O)NC(=S)c1c(C)n(C)n(-c2ccccc2)c1=O | 45µM | - | - | - | - | -
CCOC(=O)C(=NC(C)(C)C)NNc1cc(Cl)ccc1Cl | 18µM | - | - | ? | - | ?
